What all share (experiment): PBM binding z-score (relative to random genomic background probes); higher = stronger binding; sequences stand for … in GC…GCGATTGACAGCGTAGAATGAAGG
Assay [1] concerns PPARg:RXRa DBDmut IVT, anti-RXR (DBD mutation: RXRa K156A/R161A, NR concentration 270 nM, RXRa partner concentration 90 nM). In outline: (§1)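 On custom Agilent 4×180K arrays, double-stranded probes with 34-nt variable regions carried direct-repeat seeds, single-nucleotide variants, half-site ablations or random human genomic background. Ligand-free nuclear receptor dimers were applied for 1 h, and binding was read with antibodies against each partner (one per run). Binding z-scores come from regression-normalized fluorescence, with the random background probes as reference.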

The subject of assay [2] is PPARg:RXRa IVT, anti-PPARg (NR concentration 270 nM, RXRa partner concentration 90 nM). In outline: as §1
For assay [3], the system named is PPARg DBDmut:RXRa IVT, anti-PPARg (DBD mutation: PPARg1 K132A/R137A, NR concentration 270 nM, RXRa partner concentration 90 nM). The procedure, abridged: as §1
Assay [4] relates to PPARg DBDmut IVT, anti-PPARg (DBD mutation: PPARg1 K132A/R137A, NR concentration 270 nM). In outline: as §1
Assay [5] deals with PPARg homodimer (NR concentration 180 nM). In outline: as §1
Assay [6] concerns PXR:RXRa (NR concentration 270 nM, RXRa partner concentration 90 nM). In outline:
as §1

Assay [7] concerns PXR homodimer (NR concentration 270 nM). The procedure, abridged:
as §1

For assay [8], the system named is RARa:RXR (NR concentration 270 nM, RXRa partner concentration 90 nM). In outline:
as §1

Assay [9] deals with RARa homodimer (NR concentration 270 nM). In outline:
as §1

For assay [10], the system named is RARb:RXRa (NR concentration 270 nM, RXRa partner concentration 90 nM). The procedure, abridged: as §1
In assay [11] the test system is RARb homodimer (NR concentration 270 nM). The procedure, abridged:
as §1

For assay [12], the system named is RARg:RXRa (NR concentration 270 nM, RXRa partner concentration 90 nM). The procedure, abridged:
as §1

The subject of assay [13] is RARg homodimer (NR concentration 270 nM). In outline: as §1
Assay [14] concerns RXRa DBDmut IVT, anti-RXR (DBD mutation: RXRa K156A/R161A, NR concentration 90 nM). The procedure, abridged: as §1
In assay [15] the test system is RXRa homodimer (NR concentration 180 nM). In outline:
as §1

Assay [16] has as its system THRa:RXRa (NR concentration 90 nM, RXRa partner concentration 90 nM). The procedure, abridged:
as §1

Assay [17] relates to THRa homodimer (NR concentration 90 nM). In outline: as §1
Assay [18] deals with VDR:RXRa (NR concentration 270 nM, RXRa partner concentration 90 nM). In outline: as §1
Assay [19] relates to VDR homodimer (NR concentration 270 nM). In outline: as §1

As for GGATCGAGGGCAAAGTTGATAGCATCTGTCGACG, the PBM binding z-score was determined as 3.8 in [1]; 4.54 in assay [2]; 0.527 in [3]; 1.19 in [4]; 1.75 in assay [5]; 1.34 in assay [6]. Besides, the PBM binding z-score was 0.172 in assay [7]; 1.65 in assay [8]; -0.00886 in [9]; 2.61 in assay [10]; 1.47 in assay [11]; 2.12 in assay [12]. For the same sequence, the PBM binding z-score in assay [13] was 1.7; in assay [14], 2.4; in assay [15], 2.08; in assay [16], 1.39; in [17], -0.165; in [18] it was 1.44. The same sequence displayed a PBM binding z-score in [19] of 1.94.

Regarding CCTGCTAGGTCATTGTCAGCTAATCTACAGTATG, the PBM binding z-score is 4.13 in assay [1]; 3.2 in assay [2]; 0.372 in [3]; 0.337 in assay [4]; 0.865 in assay [5]; 1.12 in assay [6]. Moreover, the PBM binding z-score in assay [7] is -0.0805; in assay [8], 1.77; in assay [9] it was 0.00948; in assay [10], 3.55; in assay [11] it was 2.45; in assay [12] it was 3.06. Moreover, the PBM binding z-score in [13] turned out to be 3.95; in assay [14] it was 2.93; in assay [15], 1.9; in assay [16] it was 2.61; in assay [17], 0.862; in [18], 1.66. The sequence also returned a PBM binding z-score in assay [19] of 1.14.

Consider AGTCAAAGTTCATCTAGGAAACGTAAGATATGCT, for which the PBM binding z-score is 0.0279 in assay [1]; 2.61 in assay [2]; 1.09 in assay [3]; 0.7 in [4]; 2.32 in assay [5]; 4.53 in assay [6]. Also, the PBM binding z-score in assay [7] stood at 3.68; in assay [8], 3.18; in assay [9] it was 1.09; in assay [10], 5.02; in assay [11], 3.89; in assay [12], 5.45. The PBM binding z-score in assay [13] was 6.42; in assay [14], 4.79; in assay [15], 4.58; in assay [16], 1.98; in assay [17] it was -0.21; in assay [18], 4.66. This sequence also had a PBM binding z-score in [19] of 4.34.

As to AGAATGATGTTACCAAAGATCAGGGAAACGCTTG, the PBM binding z-score in assay [1] is -0.0632; in assay [2], 0.0152; in assay [3], 0.508; in [4] it was 0.116; in assay [5], -0.153; in assay [6] it was -0.39. The PBM binding z-score in [7] is -0.411; in assay [8] it was 0.018; in assay [9], 0.147; in assay [10], -0.129; in assay [11] it was -0.737; in [12] it was 0.0194. Moreover, the PBM binding z-score is 0.432 in assay [13]; -0.312 in assay [14]; 0.387 in assay [15]; -0.115 in assay [16]; -0.58 in [17]; -0.205 in assay [18]. Besides, in assay [19], the PBM binding z-score is -0.437.

For the sequence TCTATTAGTTGAAGGGCAAACGACGAGTCCGTTT, the PBM binding z-score in assay [1] was 2.81; in assay [2] it was 0.694; in assay [3], 0.606; in [4], 0.592; in [5], 1.18; in assay [6], 1.25. For the same sequence, the PBM binding z-score turned out to be 1.12 in assay [7]; 1.22 in assay [8]; 1.02 in [9]; 1.72 in assay [10]; 1.26 in [11]; 0.673 in [12]. The PBM binding z-score was determined as 0.64 in assay [13]; 1.79 in assay [14]; 1 in [15]; 0.493 in [16]; 0.286 in assay [17]; 1.45 in assay [18]. This sequence gave a PBM binding z-score in assay [19] of 1.91.

Consider CCTACTGGGCCATTCAGAAGTCATTGATCATATG, for which the PBM binding z-score is 4.43 in assay [1]; 3.36 in assay [2]; -0.17 in [3]; -0.487 in assay [4]; 0.0197 in [5]; -0.557 in [6]. The PBM binding z-score in assay [7] is -0.689; in [8], -0.413; in assay [9], 0.126; in assay [10], 0.115; in [11] it was -0.105; in assay [12] it was 0.0962. Also, the PBM binding z-score in assay [13] is 0.226; in assay [14], -0.00725; in assay [15], -0.479; in [16], -0.404; in assay [17], -0.643; in [18], -0.356. In assay [19], this sequence gave a PBM binding z-score of -0.285.

As for AGTCAAAGTTCAGGACGAGGTAAGGTAAAGCACG, the PBM binding z-score in assay [1] is -0.019; in assay [2], 1.69; in assay [3] it was 0.348; in [4] it was -0.0383; in [5], 2.01; in assay [6], 2.5. The PBM binding z-score was found to be 1.18 in assay [7]; 2.42 in assay [8]; 1.06 in assay [9]; 4.4 in [10]; 3.46 in assay [11]; 4.56 in assay [12]. Besides, the PBM binding z-score worked out at 4.61 in assay [13]; 3.11 in assay [14]; 3.09 in [15]; 3.72 in [16]; 2.26 in assay [17]; 2.4 in assay [18]. For the same sequence, the PBM binding z-score in assay [19] turned out to be 2.09.

The record behind these values is the supplement of paper PMC6555819.
